Reference: PubChem BioAssay AID651640 (Broad Institute, 2012)
Out of some 350,000 compounds screened, about 6,000 (1.7%) were called active. Inconclusive results (about 5%) are left out. The sample as a whole holds a higher share of actives than the screen did. Unmarked numbers belong to inactive results. No stated cut-off is given here; in the data, active means CPE inhibition above about 20% (passing the limit was not always enough); inconclusive means no clear call, values can overlap the other calls; tested in BHK-21 cells.

assay: protection of cells from dengue 2 killing – plate reader, single concentration, primary screen (AID 651640); conditions: DENV2-infected cells, cytopathic effect rescue, at 9.99 µM, stronger effect = higher value;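 further: 0% = median of neutral control wells and 100% = median of positive control wells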

For `COCC(=O)Nc1ccc2c(c1)OC[C@@H](C)N(C(=O)c1ccncc1)C[C@@H](C)[C@@H](OC)CN(C)C2=O`, which CPE inhibition is on record?
The CPE inhibition was 13.2%.

With `C[C@H]1CN([C@@H](C)CO)C(=O)Cc2cc(NC(=O)C3CC3)ccc2O[C@@H]1CN(C)S(=O)(=O)c1cccs1` as the compound, how does the CPE inhibition read?
The CPE inhibition was 0.692%.

Which CPE inhibition does the source give for `COc1ccc(OC)c(C(C)NC(=S)Nc2ccc(S(=O)(=O)Nc3ncccn3)cc2)c1` (stereo not drawn) here?
The CPE inhibition was 49.8% (active).

Which CPE inhibition does the source give for `CCCN1[C@H](C(=O)N2CCOCC2)[C@@H](CO)[C@@H]2Cn3c(ccc(/C=C/c4ccccc4)c3=O)[C@@H]21` here?
Its CPE inhibition is 14.1%.

With `COc1ccc([Si](C)(C)[C@@H]2[C@@H](CCO)O[C@]3(C(=O)N(Cc4cccc(N5CCCCC5=O)c4)c4ccccc43)[C@H]2C)cc1` as the compound, how does the CPE inhibition read?
Its CPE inhibition is 3.86%.

For `C[C@H](CO)N1C[C@H](C)[C@H](CN(C)Cc2ccccc2)OCCCC[C@H](C)Oc2ccc(NC(=O)c3ccccc3)cc2C1=O`, which CPE inhibition is on record?
The CPE inhibition was -7.82%.

Which CPE inhibition does the source give for `C[C@@H]1CCCCO[C@@H](CN(C)S(C)(=O)=O)[C@@H](C)CN([C@@H](C)CO)C(=O)c2cc(NS(=O)(=O)c3ccc(Cl)cc3)ccc2O1` here?
The CPE inhibition was -9.73%.

Which CPE inhibition does the source give for `O=C(CN1CCOCC1)N1C[C@@H]2N[C@H](C1)C2c1ccc(-c2ccncc2)cc1` (stereo partly drawn) here?
The CPE inhibition was -7.01%.

With `Cc1cccc(NC(=O)COC(=O)CCc2ccccc2)c1C` as the compound, how does the CPE inhibition read?
Its CPE inhibition is 0.193%.

For `C[C@@H]1CCCCO[C@H](CN(C)CC2CCCCC2)[C@H](C)CN([C@H](C)CO)C(=O)c2cc(NS(=O)(=O)c3ccc(F)cc3)ccc2O1`, which CPE inhibition is on record?
Its CPE inhibition is -1.47%.

For `[N-]=[N+]=Nc1ccccc1C[C@@]1(C(=O)NCc2ccccc2)N=C(c2ccc(OCCCO)cc2)O[C@@H]1c1ccccc1`, which CPE inhibition is on record?
The CPE inhibition was 33.8% (active).

Which CPE inhibition does the source give for `Cc1noc(C)c1NC(=O)N(C)C[C@@H]1Oc2cc(C#CCC(C)C)ccc2S(=O)(=O)N([C@H](C)CO)C[C@@H]1C` here?
Its CPE inhibition is 16.2%.

Which CPE inhibition does the source give for `COc1ccc(C#Cc2cccc(-c3nc(C(=O)O)cc4c3[C@@H](CCO)N(S(=O)C(C)(C)C)C4)c2)cc1OC` (stereo partly drawn) here?
Its CPE inhibition is 0.722%.

For `Cc1cc(C)n2c(Nc3c(C)cccc3C)c(CCc3ccccc3)nc2n1`, which CPE inhibition is on record?
The CPE inhibition was 20.8% (active).

For `O=C(C[C@H]1CC[C@H](NC(=O)C2CCC2)[C@@H](CO)O1)Nc1nccs1`, which CPE inhibition is on record?
Its CPE inhibition is 0.802%.

With `C[C@@H]1CN([C@H](C)CO)C(=O)c2cc(-c3ccc(C#N)cc3)cnc2O[C@@H]1CN(C)C(=O)Nc1ccccc1` as the compound, how does the CPE inhibition read?
Its CPE inhibition is -5.47%.

With `COc1ccc2c3c([nH]c2c1)[C@@H](CO)N(Cc1ccccc1F)CC31CN(C(=O)C2CC2)C1` as the compound, how does the CPE inhibition read?
The CPE inhibition was 2.19%.

With `O=C(NCc1ccccc1)[C@@H]1CCCN1C(=O)[C@H]1CCCN1C(=O)c1cccc(Cl)c1` as the compound, how does the CPE inhibition read?
Its CPE inhibition is -9.03%.

Which CPE inhibition does the source give for `CCC(=O)N(C)C[C@@H]1Oc2cc(-c3ccc(OC)cc3)ccc2S(=O)(=O)N([C@@H](C)CO)C[C@H]1C` here?
Its CPE inhibition is -4.79%.

Which CPE inhibition does the source give for `C[C@H](CO)N1C[C@H](C)[C@H](CN(C)C)Oc2cc(C#Cc3ccccc3F)ccc2S1(=O)=O` here?
The CPE inhibition was -8.31%.

With `CCc1cnc(N2[C@H](C#N)[C@H](c3ccc(C4=CCCC4)cc3)[C@@H]2CO)s1` as the compound, how does the CPE inhibition read?
The CPE inhibition was 42.6% (active).

Which CPE inhibition does the source give for `O=C(c1ccncc1)N1CC[C@@H]2[C@H]1c1cc(Br)ccc1N[C@@H]2CO` here?
The CPE inhibition was -10.3%.

For `C=CC[C@]1(C(=O)NCC(O)CO)N=C(c2ccc(OCCCO)cc2)O[C@H]1c1ccccc1` (stereo partly drawn), which CPE inhibition is on record?
The CPE inhibition was 1.79%.

Which CPE inhibition does the source give for `C[C@H]1CN([C@@H](C)CO)C(=O)c2cccc(NC(=O)Nc3cccc4ccccc34)c2O[C@@H]1CN(C)C(=O)NC1CCCCC1` here?
Its CPE inhibition is 43.8% (active).

Which CPE inhibition does the source give for `C[C@H](CO)N1C[C@H](C)[C@H](CN(C)C(=O)C2CCC2)Oc2ncc(C#CCc3ccccc3)cc2C1=O` here?
Its CPE inhibition is -7.04%.

Which CPE inhibition does the source give for `Cc1ccc(-n2c(SCC(=O)N3CCC(C(=O)O)CC3)nc3ccccc3c2=O)cc1C` here?
Its CPE inhibition is 31.6% (active).

For `C[C@@H]1CCCCO[C@@H](CN(C)C(=O)NC2CCCCC2)[C@H](C)CN([C@@H](C)CO)C(=O)c2cc(NC(=O)Nc3ccc(F)cc3)ccc2O1`, which CPE inhibition is on record?
The CPE inhibition was 24.1% (active).

For `C[C@@H]1CCCCO[C@H](CN(C)C(=O)CCC(F)(F)F)[C@H](C)CN([C@H](C)CO)C(=O)c2cc(NC(=O)NC3CCCCC3)ccc2O1`, which CPE inhibition is on record?
The CPE inhibition was 0.687%.

For `CC1(C)CC(=O)C=C(c2ccc(Cl)c(C(F)(F)F)c2)C1`, which CPE inhibition is on record?
Its CPE inhibition is 1.16%.

For `C[C@@H]1CN([C@H](C)CO)C(=O)Cc2cc(NC(=O)Nc3ccccc3)ccc2O[C@@H]1CN(C)Cc1ccc(C(F)(F)F)cc1`, which CPE inhibition is on record?
Its CPE inhibition is -6.47%.

With `CCN(CC(=O)NCc1cccs1)C(=O)/C=C/c1ccc(C)cc1` as the compound, how does the CPE inhibition read?
The CPE inhibition was 13.7%.

With `COCC(=O)N1CC2(C1)CN(Cc1ccccc1F)[C@@H](CO)c1[nH]c3cc(OC)ccc3c12` as the compound, how does the CPE inhibition read?
Its CPE inhibition is 11.2%.

With `COc1ccc2sc(-c3ccccc3OC)c(-c3ccc(OCCN4CCCC4)cc3)c2c1` as the compound, how does the CPE inhibition read?
Its CPE inhibition is -8.2%.

For `O=C(C1CCCCC1)N1[C@H](CO)[C@@H](c2ccccc2)C12CN(Cc1cccc(Cl)c1)C2`, which CPE inhibition is on record?
Its CPE inhibition is 27.1% (active).

With `O=C(NCc1ccccc1)c1ccc(S(=O)(=O)Nc2cccc(C(F)(F)F)c2)cc1` as the compound, how does the CPE inhibition read?
Its CPE inhibition is 2.44%.

Which CPE inhibition does the source give for `COc1ccc(-c2csc3ncnc(N4CCN(S(=O)(=O)c5cccc(F)c5)CC4)c23)cc1` here?
Its CPE inhibition is 5.97%.

With `O=C1CCC/C=C/C[C@@H](CC(=O)N(CCO)Cc2ccccc2)C(=O)NC[C@H](c2ccccc2)O1` as the compound, how does the CPE inhibition read?
Its CPE inhibition is 85.4% (active).

For `C[C@@H]1CN([C@H](C)CO)C(=O)c2cccc(NC(=O)C3CC3)c2O[C@@H]1CN(C)C(=O)Nc1ccccc1`, which CPE inhibition is on record?
Its CPE inhibition is 8.03%.

Which CPE inhibition does the source give for `CN(C)CC(=O)N1CCCCN2[C@@H](CO)[C@H](c3ccc(-c4cccnc4)cc3)[C@@H]2C1` here?
The CPE inhibition was 33.3% (active).

Which CPE inhibition does the source give for `O=C(c1cnccn1)N1CC2(C1)[C@H](c1ccccc1)[C@H](CO)N2C(=O)c1ccccc1` here?
The CPE inhibition was -6.13%.

With `Cc1noc(C)c1NC(=O)Nc1ccc2c(c1)C(=O)N([C@H](C)CO)C[C@H](C)[C@H](CN(C)Cc1ccc(-c3ccccc3)cc1)O2` as the compound, how does the CPE inhibition read?
Its CPE inhibition is 5.27%.

With `CCCCCCSc1ccc(-c2nc3ccc(Cl)cn3c2NCc2ccccc2)cc1` as the compound, how does the CPE inhibition read?
The CPE inhibition was 3.27%.

With `CC(Oc1ccc(Br)cc1)C(=O)NCC(c1ccco1)N1CCCCC1` (stereo not drawn) as the compound, how does the CPE inhibition read?
Its CPE inhibition is -0.377%.

Which CPE inhibition does the source give for `C=C[C@H](OC)[C@@H](O)c1ccc(OC)c(O)c1` here?
Its CPE inhibition is -1.37%.

For `Cc1cccc(-c2ccc([C@H]3[C@@H](CO)N4CCCCN(Cc5cncnc5)C[C@H]34)cc2)c1`, which CPE inhibition is on record?
The CPE inhibition was 5.45%.

For `CO[C@@H]1CN(C)C(=O)c2cc(NS(=O)(=O)c3ccccc3)ccc2OC[C@@H](C)N(C(=O)NC(C)C)C[C@@H]1C`, which CPE inhibition is on record?
The CPE inhibition was 10.4%.

With `CCC(=O)N1C[C@H](C)[C@H](OC)CN(C)C(=O)c2ccc(NS(C)(=O)=O)cc2OC[C@H]1C` as the compound, how does the CPE inhibition read?
The CPE inhibition was -1.33%.

With `C[C@@H]1CN([C@@H](C)CO)C(=O)c2cc(/C=C/c3ccccc3)cnc2O[C@H]1CN(C)C(=O)Nc1ccc(C(F)(F)F)cc1` as the compound, how does the CPE inhibition read?
The CPE inhibition was 22.8% (active).
